Data on nine molecules can be found in PubChem BioAssay (NCATS).

Test [1] can be described thus: qHTS profiling of the MIPE4 collection as inhibitors of Plasmodium falciparum (DD2) proliferation (Rep 2) (AID 743346; call rule not given here). As to conditions: P. falciparum Dd2 in erythrocytes, SYBR Green DNA, 72 h; at 28.5 µM unless noted. In short, it runs like this: (§1)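 Parasite DNA was quantified by SYBR Green I fluorescence (ex 485, em 535 nm) after overnight lysis in saponin/Triton buffer at room temperature. Cultures at 0.3% parasitemia and 2.5% hematocrit were first exposed to compound for 72 h at 37 C; signals were normalised to artemisinin (0.29 uM) and vehicle wells.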

The nature of test [2]: qHTS profiling of the MIPE4 collection as inhibitors of Plasmodium falciparum (HB3) proliferation (AID 743347; call rule not given here;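 further: plate controls were DMSO vehicle wells for no effect and artemisinin wells for full effect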). Particulars: P. falciparum HB3 in erythrocytes, SYBR Green DNA, 72 h; at 28.5 µM unless noted. The method, boiled down: as §1
Background: qHTS replaces the single test concentration by a dilution series.

The nature of test [3]: High-throughput drug toxicity screening in the BPDCN cell line Gen2.2 (AID 1224824; call rule not given here;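 further: cells exposed to compounds for 48 h before reading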). Particulars: Gen2.2 BPDCN cells; at 45.8 µM (top of the series) unless noted. The method, boiled down:
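Gen2.2 cells, 500 per well in phenol red-free RPMI with 10% FBS, exposed to compounds 48 h at 37 C, 5% CO2; viability by CellTiter-Glo luminescence. Percent activity scaled to DMSO (100%) and 9.2 uM bortezomib final (0%).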

Test [4] can be described thus: High-throughput drug toxicity screening in the BPDCN cell line Cal-1 (AID 1224825; call rule not given here). Particulars: Cal-1 BPDCN cell viability, qHTS; at 45.8 µM (top of the series) unless noted. In short, it runs like this:
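Percent activity derived from CellTiter-Glo luminescence, scaling DMSO to 100% and 9.2 uM final bortezomib to 0%. BPDCN Cal-1 cells (500/well, RPMI plus 10% FBS) incubated with compounds 48 hours at 37C before reading.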

The nature of test [5]: qHTS assay for measurement of the activity of small molecule inhibitors on Zika virus induced Caspase-3 activity in human iPSC derived neural progenitor cells (hNPCs) (AID 1224857). Further: % of control where 0% means no effect; nearly all actives have a fitted effect of over 65% in size. The method, boiled down: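 Percent inhibition of virus-induced caspase-3/7 luminescence (Caspase-Glo), scaled between uninfected cells and Zika-infected cells. hNPCs received compound 1 hr before ZIKV at 2 FFU/cell, with 6 hours infection at 37 C.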

A short description of test [6]: qHTS assay for measurement of the activity of small molecule inhibitors on Zika virus induced Caspase-3 activity in human astrocytoma cells (AID 1224859).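 Further: plate controls were ZIKV-infected untreated cells for no effect and uninfected cells for full effect.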 In short, it runs like this: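 Luminescent caspase-3/7 read-out (30 min reagent, room temperature) in human SNB-19 cells infected 6 h with ZIKV (2 FFU/cell) after 1 h compound pre-incubation; Data were normalised to uninfected and infected wells.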

Test [7] in a line: qHTS Screen of the MIPE 4.0 Collection Against Ewings Sarcoma (TC71) (AID 1259253). Further: nearly all actives have a fitted effect of over 40% in size. Further: potency means the concentration at half of the fitted maximal effect. In short, it runs like this: (§2)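 Cells plated in serum-containing RPMI (5% FBS) and treated with compound dilutions for 48 h. Readout luminescent viability; normalization relied on vehicle (no inhibition) and media-only columns (full inhibition).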
Test [8] is described as follows: qHTS Screen of the MIPE 4.0 Collection Against Ewings Sarcoma (EW8) (AID 1259255). Further: nearly all actives have a fitted effect of over 35% in size. Further: potency means the concentration at half of the fitted maximal effect.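 On viability: 100% = DMSO-treated cells and 0% = medium-only wells without cells.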 In short, it runs like this:
as §2

Test [9] in a line: qHTS assay to identify small molecule inhibitors of chordoma cells - UCH-1 (AID 1259355). Further: on the % scale 0 is the no-effect control and ±100 the full control effect; nearly all actives have a fitted effect of over 55% in size. The method, boiled down: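 800 cells/well, overnight attach; compounds pinned at 15 concs, then auranofin/camptothecin/doxorubicin/rubitecan/topotecan combo added; 48hr 37 C, 5% CO2; CellTiter-Glo, 30min RT, luminescence.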
The nature of test [10]: qHTS assay to identify small molecule inhibitors of chordoma cells - UCH-2 (AID 1259356). Further: on the % scale 0 is the no-effect control and ±100 the full control effect.
A short description of test [11]: qHTS Screen of the MIPE 4.0 Collection Against Ewings Sarcoma (RDES) (AID 1259252). Further: nearly all actives have a fitted effect of over 35% in size. Further: potency means the concentration at half of the fitted maximal effect. The method, boiled down: as §2
Test [12] is described as follows: P-glycoprotein substrates identified in KB-8-5-11 adenocarcinoma cell line, qHTS therapeutic library screen (AID 1346987). Further: nearly all actives have a fitted effect of over 65% in size. In short, it runs like this: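 In this qHTS, P-gp-rich KB-8-5-11 cells received library compounds across a concentration range. Viability was quantified by luminescence after 72 h at 37 degree C.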
A short description of test [13]: qHTS Screen of the MIPE 4.0 Collection Against Ewings Sarcoma (TC32) (AID 1259256).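 Further: 100% = DMSO-treated cells and 0% = medium-only wells without cells; nearly all actives have a fitted effect of over 45% in size.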 The method, boiled down: as §2

Records with an inconclusive call do not appear. Active and inactive are the calls of the source. Unless noted, the call rests on the fitted dose curve; in most records, active means well fitted curve in the direction sought with a large enough effect; inconclusive means small, poorly fitted or top-dose-only effect, or another doubt; inactive means no such curve, though single readings can be large; an effect the other way counts as inactive or inconclusive.

Consider `Nc1[nH]c(=O)ncc1F`, for which the parasite growth, % of control (lower = inhibition) in test [1] was 158%. The growth, % of control in test [2] worked out at 699%. In addition, the cell viability, % of control (lower = more cytotoxic) in [3] is 87.4%. For the same molecule, the viability (% of control) in test [4] was found to be 22.3%. Besides, the Potency result in [5], in [6], in test [8], in test [9] and in [10] was “inactive” in each case. In addition, the Potency in test [7] is 18.7 µM (active).

In the case of `CCOC(=O)[C@H](CCc1ccccc1)N[C@H]1CS[C@H](c2cccs2)CN(CC(=O)O)C1=O`, the parasite growth, % of control (lower = inhibition) in test [1] turned out to be 6.49%. This molecule came in with a growth, % of control in test [2] of 6.02%. The cell viability, % of control (lower = more cytotoxic) in test [3] came out at 189%. In addition, in test [4], the viability (% of control) amounted to 14%. Further, the Potency entry in test [5], in test [6], in test [9], in test [10] and in [12] was “inactive” each time. Besides, the values for the Potency in [11], in test [7] and in [8] were 4.18 µM (active), 5.9 µM (active) and 5.9 µM (active), respectively.

In the case of `CCN(CC)CC#CCOC(=O)C(O)(c1ccccc1)C1CCCCC1` (stereo unspecified), the parasite growth, % of control (lower = inhibition) in test [1] came to 16.6%. In addition, the growth, % of control in test [2] came out at 11.2%. Also, the cell viability, % of control (lower = more cytotoxic) in [3] was determined as 205%. For the same molecule, the viability (% of control) in test [4] turned out to be 104%. Further, the Potency entry in test [5], in [6], in [11], in test [7], in test [8] and in test [10] was “inactive” each time. Also, in test [12], the Potency entry was “inactive”.

For the molecule `NNC(=O)c1ccncc1`, in test [1], the parasite growth, % of control (lower = inhibition) came to 8.5%. This molecule also returned a growth, % of control in [2] of 2.55%. Further, the cell viability, % of control (lower = more cytotoxic) in test [3] was 88.1%. In addition, in [4], the viability (% of control) came out at 99.3%. For the same molecule, the Potency result in test [5], in test [6], in test [11], in test [7], in [8] and in [13] was “inactive” in each case. The Potency entry in test [12] is “inactive”.

Take `N[C@@H](Cc1ccc(O)c(O)c1)C(=O)O`: the parasite growth, % of control (lower = inhibition) in test [1] amounted to 64.9%. Also, the growth, % of control in [2] amounted to 84%. For the same molecule, the cell viability, % of control (lower = more cytotoxic) in test [3] turned out to be 94.2%. The viability (% of control) in test [4] turned out to be 93.8%. Moreover, the Potency entry in [5], in [6], in test [7], in test [8], in test [13] and in test [10] was “inactive” each time. In addition, in test [12], the Potency result is “inactive”.

With `CC(C)(C#N)c1cc(Cn2cncn2)cc(C(C)(C)C#N)c1`, the parasite growth, % of control (lower = inhibition) in test [1] turned out to be 88.7%. This molecule showed a growth, % of control in test [2] of 66.6%. In test [3], the cell viability, % of control (lower = more cytotoxic) was 47%. Besides, the viability (% of control) in [4] amounted to 105%. Besides, the Potency entry in test [5], in [6], in [7], in [8], in [13] and in test [9] was “inactive” throughout. The Potency entry in test [10] is “inactive”.

Consider `COc1cccc(N(C)C(=S)Oc2ccc3c(c2)CCCC3)n1`, for which the parasite growth, % of control (lower = inhibition) in test [1] was 34.5%. For the same molecule, in test [2], the growth, % of control worked out at 24.4%. Further, the cell viability, % of control (lower = more cytotoxic) in test [3] stood at 245%. Moreover, in [4], the viability (% of control) turned out to be 76.1%. The Potency result in test [5], in test [6], in test [7], in test [8], in test [13] and in test [9] was “inactive” in each case. Besides, the Potency result in test [10] and in [12] was “inactive” in each case.

Take `CCCCS(=N)(=O)CCC(N)C(=O)O` (stereo unspecified): the parasite growth, % of control (lower = inhibition) in test [1] is 193%. Besides, the growth, % of control in [2] is 102%. Besides, the cell viability, % of control (lower = more cytotoxic) in [3] was 17.3%. Also, the viability (% of control) in test [4] turned out to be 34.2%. Besides, the Potency entry in test [5], in test [6], in test [7], in test [8], in test [13] and in test [12] was “inactive” each time. In addition, the Potency in [11] is 14.8 µM (active).

As for `O=c1cc(O)c(Cl)c[nH]1`, the parasite growth, % of control (lower = inhibition) in test [1] is 20.4%. For the same molecule, the growth, % of control in test [2] came to 21.5%. Further, the cell viability, % of control (lower = more cytotoxic) in [3] amounted to 246%. In test [4], the viability (% of control) turned out to be 39.2%. Further, the Potency entry in test [5], in [6], in test [7], in test [8], in [13] and in test [9] was “inactive” in each case. The Potency result in test [10] and in test [12] was “inactive” in each case.
